Results reported in PubChem BioAssay (EPA / NIEHS).
Records with an inconclusive call do not appear. Activity calls are given as the source filed them. Rule for the calls, unless noted: active = hit-call score of the fitted dose curve at least 0.9, where 1 is the maximum; inconclusive = response in the unintended direction; inactive = score below 0.9.

Target: Thyroid hormone receptor alpha (Rattus norvegicus) + Thyroid hormone receptor beta (Rattus norvegicus) (UniProt P18113+P63059)
Sequence (P63059 whole entry, looked up): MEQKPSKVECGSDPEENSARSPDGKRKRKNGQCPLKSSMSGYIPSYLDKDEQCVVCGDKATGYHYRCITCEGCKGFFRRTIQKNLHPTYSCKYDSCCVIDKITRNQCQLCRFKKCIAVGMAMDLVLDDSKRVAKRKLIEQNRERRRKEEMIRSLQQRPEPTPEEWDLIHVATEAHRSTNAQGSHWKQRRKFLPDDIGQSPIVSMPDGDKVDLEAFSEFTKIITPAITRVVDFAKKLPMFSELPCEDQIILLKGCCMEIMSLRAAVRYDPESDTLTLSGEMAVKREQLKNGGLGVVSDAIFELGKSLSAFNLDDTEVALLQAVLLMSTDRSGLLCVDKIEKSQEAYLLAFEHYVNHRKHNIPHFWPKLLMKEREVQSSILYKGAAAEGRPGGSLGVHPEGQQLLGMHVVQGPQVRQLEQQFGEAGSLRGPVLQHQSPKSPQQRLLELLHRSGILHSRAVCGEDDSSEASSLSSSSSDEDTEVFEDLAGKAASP
Sequence (P18113 whole entry, looked up): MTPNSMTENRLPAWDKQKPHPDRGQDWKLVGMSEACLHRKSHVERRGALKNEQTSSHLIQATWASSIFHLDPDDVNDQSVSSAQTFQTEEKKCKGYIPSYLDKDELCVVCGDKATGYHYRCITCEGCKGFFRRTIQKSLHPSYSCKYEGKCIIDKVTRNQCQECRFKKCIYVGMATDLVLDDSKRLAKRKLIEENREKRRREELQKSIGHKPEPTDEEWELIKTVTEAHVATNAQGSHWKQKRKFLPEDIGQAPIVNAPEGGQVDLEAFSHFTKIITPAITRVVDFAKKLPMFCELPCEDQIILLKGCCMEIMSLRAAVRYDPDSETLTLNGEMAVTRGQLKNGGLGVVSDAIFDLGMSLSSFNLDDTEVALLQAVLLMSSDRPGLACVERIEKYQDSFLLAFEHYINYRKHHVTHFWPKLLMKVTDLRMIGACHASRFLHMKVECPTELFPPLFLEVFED
Test: TOX21_TR_LUC_GH3_Agonist_Followup: Tox21 GH3 Thyroid Hormone Receptor Agonism Luciferase Follow-Up Assay (AID 2283939)
Procedure, shortened: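 Agonist-mode confirmatory run: 15 concentrations (5 nM to 92 uM final) on GH3 rat pituitary cells, 24 h at 37C/5% CO2, T3 as positive control. Luminescence read with ONE-Glo after 30 min.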
With `O=C(Cl)OCCOCCOC(=O)Cl` the outcome was “inactive”.
For `CC1(C)COP(Oc2ccccc2)OC1`, the outcome was “inactive”.
In the case of `c1csc(-c2ccc(-c3cccs3)s2)c1`, the outcome was “inactive”.

Tested on: not listed separately
Test: TOX21_PR_LUC_Followup_Antagonist_viability: Viability Assessment in the Tox21 HEK293 Progesterone Receptor (PR) Antagonism Luciferase Follow-Up Assay (AID 2283940)
Procedure, shortened: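 HEK293-PR-A-luc, 3,000 cells/well; 5 h at 37C/0% CO2; compound pin transfer; 16 h incubation; CellTiter-Glo ATP luminescence, signal loss = cytotoxicity.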
With `CC(C)(C1CCC(O)CC1)C1CCC(O)CC1` (centres undefined) the outcome was “inactive”.
With `OC(c1ccc(Cl)cc1)(c1ccc(Cl)cc1)c1cccnc1` the outcome was “inactive”.
For `CC(C)CC(C)(c1ccc(O)cc1)c1ccc(O)cc1`, the outcome was “inactive”.
For `Cc1ccccc1OP(=O)(Oc1ccccc1C)Oc1ccccc1C`, the outcome was “inactive”.
With `Nc1ccc(-c2ccccc2)cc1` the outcome was “inactive”.
For `CCOP(=S)(OCC)Oc1ccc(Cl)cc1Cl`, the outcome was “inactive”.
With `O=[N+]([O-])c1ccc(Nc2ccccc2)cc1` the outcome was “inactive”.

Tested on: not listed separately
Test: TOX21_PR_LUC_Followup_Agonist_viability: Viability Assessment in the Tox21 HEK293 Progesterone Receptor (PR) Agonism Luciferase Follow-Up Assay (AID 2283941);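 note: loss of signal means cytotoxicity so actives lower viability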
Procedure, shortened: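 Multiplexed viability endpoint of the PR agonist luciferase follow-up: HEK293-PR-A-luc cells treated 16 h at 37C, with viability scored as decrease in CellTiter-Glo ATP signal.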
In the case of `CC(C)(C1CCC(O)CC1)C1CCC(O)CC1` (centres undefined), the outcome was “inactive”.
For `OC(c1ccc(Cl)cc1)(c1ccc(Cl)cc1)c1cccnc1`, the outcome was “inactive”.
For `CC(C)CC(C)(c1ccc(O)cc1)c1ccc(O)cc1`, the outcome was “inactive”.
In the case of `Cc1ccccc1OP(=O)(Oc1ccccc1C)Oc1ccccc1C`, the outcome was “inactive”.
With `Nc1ccc(-c2ccccc2)cc1` the outcome was “inactive”.
For `CCOP(=S)(OCC)Oc1ccc(Cl)cc1Cl`, the outcome was “inactive”.
With `O=S(=O)(Oc1ccc(Cl)cc1)c1ccc(Cl)cc1` the outcome was “inactive”.
For `O=[N+]([O-])c1ccc(Nc2ccccc2)cc1`, the outcome was “inactive”.

Target: THRA (gene 7067) (UniProt P10827)
Sequence (P10827 whole entry, looked up): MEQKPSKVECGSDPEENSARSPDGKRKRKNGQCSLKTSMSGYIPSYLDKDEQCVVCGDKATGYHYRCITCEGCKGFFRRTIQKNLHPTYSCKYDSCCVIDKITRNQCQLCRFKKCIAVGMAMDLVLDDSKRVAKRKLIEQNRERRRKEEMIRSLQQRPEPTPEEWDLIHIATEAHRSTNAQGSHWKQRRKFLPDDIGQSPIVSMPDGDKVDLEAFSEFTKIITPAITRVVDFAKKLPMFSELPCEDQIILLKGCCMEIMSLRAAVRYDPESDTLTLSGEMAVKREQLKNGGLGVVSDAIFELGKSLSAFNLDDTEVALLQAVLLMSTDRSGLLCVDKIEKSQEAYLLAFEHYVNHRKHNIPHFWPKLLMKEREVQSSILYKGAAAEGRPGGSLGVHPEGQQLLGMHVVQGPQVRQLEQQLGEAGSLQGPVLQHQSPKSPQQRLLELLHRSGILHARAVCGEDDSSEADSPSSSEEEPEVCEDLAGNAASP
Test: TOX21_TRA_COA_Agonist_Followup_ratio: Tox21 Thyroid Hormone Receptor alpha Agonism through Coactivator Recruitment Follow-Up Assay, Ratio (AID 2283948; active = hit-call score of the fitted dose curve at least 0.9, where 1 is the maximum; inactive = score below 0.9)
Procedure, shortened: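 GST-TRa LBD 2.5 nM + 0.10% BSA + cpd; add fluorescein-SRC-2 200 nM, Tb-anti-GST 2 nM. TR-FRET ex 340, em 520/495 ratio. Norm: DMSO 0%, T3 100%; gain-of-signal fit.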
With `CN(C)c1ccc(N=O)cc1` the outcome was “inactive”.
With `O=C(Cl)OCCOCCOC(=O)Cl` the outcome was “inactive”.
With `C=CC(=O)[O][Sn]([CH2]CCC)([CH2]CCC)[CH2]CCC` the outcome was “inactive”.
In the case of `CC1(C)COP(Oc2ccccc2)OC1`, the outcome was “inactive”.
In the case of `c1csc(-c2ccc(-c3cccs3)s2)c1`, the outcome was “inactive”.
With `CCC[CH2][Sn]([CH2]CCC)([CH2]CCC)[CH2]CCC` the outcome was “inactive”.

Target: THRB (gene 7068) (UniProt P10828)
Sequence (P10828 whole entry, looked up): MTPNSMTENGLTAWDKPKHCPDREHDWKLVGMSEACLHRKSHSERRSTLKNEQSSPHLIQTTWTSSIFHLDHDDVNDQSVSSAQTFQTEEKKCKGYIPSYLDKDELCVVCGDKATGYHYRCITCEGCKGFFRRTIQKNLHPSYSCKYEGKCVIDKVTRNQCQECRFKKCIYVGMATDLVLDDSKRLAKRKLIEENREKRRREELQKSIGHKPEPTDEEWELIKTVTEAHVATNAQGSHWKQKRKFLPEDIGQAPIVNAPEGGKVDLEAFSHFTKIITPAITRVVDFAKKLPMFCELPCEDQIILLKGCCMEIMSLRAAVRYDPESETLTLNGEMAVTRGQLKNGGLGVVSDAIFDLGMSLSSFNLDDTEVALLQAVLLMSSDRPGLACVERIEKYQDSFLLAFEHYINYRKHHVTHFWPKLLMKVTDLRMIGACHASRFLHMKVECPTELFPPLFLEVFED
Test: TOX21_TRB_BLA_Agonist_Followup_ratio: Tox21 Thyroid Hormone Receptor beta Agonism Beta-lactamase (BLA) Follow-Up Assay, Ratio (AID 2283954)
Procedure, shortened: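 Agonist mode: compounds (11-point, triplicate) incubated 18 h with HEK293T cells carrying GAL4-DBD/human TRβ-LBD and UAS-β-lactamase. Blue/green (460/530 nm) FRET ratio read after 2 h CCF4-AM loading; CellTiter-Glo viability run in the same plates.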
With `O=C(Cl)OCCOCCOC(=O)Cl` the outcome was “inactive”.
In the case of `C=CC(=O)[O][Sn]([CH2]CCC)([CH2]CCC)[CH2]CCC`, the outcome was “inactive”.
With `c1csc(-c2ccc(-c3cccs3)s2)c1` the outcome was “inactive”.
In the case of `CCC[CH2][Sn]([CH2]CCC)([CH2]CCC)[CH2]CCC`, the outcome was “inactive”.

Tested on: not listed separately
Test: TOX21_TRB_BLA_Agonist_Followup_viability: Viability Assessment in the Tox21 Thyroid Hormone Receptor beta Agonism Beta-lactamase (BLA) Follow-Up Assay (AID 2283956)
Excerpt: The GeneBLAzer TRb-UAS-bla HEK293T assay kit for human TRb (ThermoFisherScientific Catalog No. K1684) was used as a secondary assay for specificity (TRb-bla). This assay contained the ligand-binding domain (LBD) of the human TRb fused to the DNA-binding domain of GAL4 stably integrated in the GeneBLAzer UAS-bla HEK293Tcell line. The reporter gene, b-lactamase, is under the transcriptional control of a UAS that binds the GAL4 DNA-binding domain. A cell viability assay was run in parallel for these cells as well using the CellTiter-Glo viability assay kit.TOX21_TRB_BLA_Agonist_Followup_viability is a component of the TOX21_TRB_BLA_Agonist_Followup assay. This component measures cell viability using the CellTiter-Glo Luciferase-coupled ATP quantitation.The assay component endpoint TOX21_TRB_BLA_Agonist_Followup_viability was analyzed with bidirectional fitting relation to DMSO as the negative control and baseline of activity. Using a type of viability reporter, loss-of-signal activity can be used to understand changes in viability. To generalize the intended target to other relatable targets, this assay endpoint is annotated to cell cycle, where the subfamily is cytotoxicity.
Cell Media Required: Growth (90% DMEM/F-12, 10% Fetal Bovine Calf Serum, 100U/ml Penicillin, 100 ug/ml Streptomycin), Assay (10ng/mL sodium selenite, 10 ug/mL humanapo-transferrin, 10 uM ethanolamine, 10 ug/mL insulin, 500 ug/mL bovine serum albumin (BSA))Assay Protocol: TRb-bla cells were dispensed at 3,000 cells/well in 5 uL of the assay medium containing phenol red-free DMEM with 2% charcoal-stripped FBS in 1,536-well black-wall/clear-bottom plates using an FRD. After 5-h incubation at 37C/5% CO2 for cell attachment to the well bottom, 23nL of follow-up compounds dissolved in DMSO, 11 concentrations in triplicate, and the positive control (T3; agonist format) were transferred to the assay plates using a Pintool station. The assay plates were incubated at 37C/5% CO2 for 18h. One microliter LiveBLAzer FRET-B/G CCF4-AM substrate was added to each well using an FRD. After 2-h incubation at room temperature, the fluorescence intensity was measured using an Envision plate reader. Data were expressed as the ratio of 460:530nm. The cytotoxicity of the compounds was measured in the same plates by adding 4 uL of CellTiter-Glo reagent to each well and incubating the plates at room temperature for 30 min. The luminescence intensity was measured using a ViewLux plate reader.For the luciferase reporter gene assay, 5 uL/well (agonist format) and 4 uL/well (antagonist format) ONE-Glo reagent (Promega Corporation) was added using an FRD and after 30-min incubation at room temperature, the luminescence intensity was measured using a ViewLux plate reader. Data were expressed as relative fluorescence units (cell viability assay) and relative luminescence units (luciferase reporter assay).
With `CN(C)c1ccc(N=O)cc1` the outcome was “inactive”.
For `O=C(Cl)OCCOCCOC(=O)Cl`, the outcome was “inactive”.
In the case of `C=CC(=O)[O][Sn]([CH2]CCC)([CH2]CCC)[CH2]CCC`, the outcome was “inactive”.
In the case of `CC1(C)COP(Oc2ccccc2)OC1`, the outcome was “inactive”.
With `c1csc(-c2ccc(-c3cccs3)s2)c1` the outcome was “inactive”.
In the case of `CCC[CH2][Sn]([CH2]CCC)([CH2]CCC)[CH2]CCC`, the outcome was “inactive”.
